PubChem BioAssay (Tox21)
Results filed as inconclusive are left out. The source made the active and inactive calls. Calls follow the shape of the full dose curve.

Experiment: qHTS assay to identify small molecule antagonists of the sonic hedgehog signaling (Shh) pathway (AID 1259369); also: nearly all actives have a fitted effect of over 45% in size
Conditions: NIH/3T3 Gli1-Luc reporter, Shh antagonist, luminescence 24 h; series mostly up to 92.4 µM; activity change, negative = inhibition: at the top concentration
Description: U.S. Tox21 Program National Center for Advancing Translational Sciences [NCATS] NIH Chemical Genomics Center [NCGC] U.S. Environmental Protection Agency [EPA] National Institutes of Environmental Health Sciences [NIEHS] National Toxicology Program [NTP] U.S. Food and Drug Administration [FDA] Tox21 Assay Overview: The sonic hedgehog (Shh) pathway is essential for normal embryonic development. Dysregulation of the Shh pathway can cause severe developmental defects in organs. Therefore chemicals that interfere with the pathway are potential developmental toxicants. A cell line designated 3T3Gli1-Luc (DMB/OARSA/CFSAN/FDA, Laurel, MD), a NIH/3T3 derived clone containing stably integrated Gli1-Luc reporter is used to detect chemical interference of the Shh pathway, by changes in the expression of the firefly Luc gene under the control of the Gli1 transcriptional response element. This cell line was used to screen Tox21 libraries for identifying and prioritizing the potential developmental toxicants that interfere Shh pathway. Conditioned medium-stimulated mode was used to screen for chemicals inhibiting Shh signaling.
Tox21 Assay Protocol Summary: 3T3 Gli1-Luc cells were dispensed at 2,000 per well in 5uL of culture medium into white solid bottom 1536-well plates (Greiner Bio-One, Monroe, NC) using a Multidrop Combi (Thermo Scientific, Waltham, MA) dispenser. The assay plates were incubated at 37 C and 5% CO2 for 4hr, and then 23nL of compounds dissolved in DMSO and positive control were transferred using a Pintool station (Wako, San Diego, CA). The compound transfer was followed by the addition of 1ul conditioned medium or assay buffer using two separate tips of Flying Reagent Dispenser (FRD, Aurora Discovery, San Diego, CA). The assay plates were incubated at 37C and 5% CO2 for 24hr. For luciferase read, 4uL of Amplite Luciferase reporter gene assay reagent (AAT Bioquest, Inc. Sunnyvale, CA) was added to each well of the assay plates using FRD and incubated at room temperature for 30min. The luminescence signal was measured using a ViewLux plate reader (Perkin Elmer, Shelton, CT).
% is scaled to controls: 0 for no effect and ±100 for the full control effect; potency is read from the fitted curve at half-maximal effect.

| Structure (SMILES) | activity change, negative = inhibition | Potency |
| --- | --- | --- |
| C1=C\CC/C=C\CC/C=C\CC/1 | 5.47% (inactive) |  |
| CCN1CCCC1CNC(=O)c1cc(S(N)(=O)=O)ccc1OC (stereo not given) | -17.7% (inactive) |  |
| CC(C)[N+](C)(C)CC(O)COc1cccc2ccccc12 (stereo not given) | 6.36% [at 42.5 µM] (inactive) |  |
| C=CCn1c(=O)n([C@@H]2O[C@H](CO)[C@@H](O)[C@H]2O)c2nc(N)[nH]c(=O)c21 | 9.49% [at 42.5 µM] (inactive) |  |
| CC(C)CCCC(C)CCCC(C)CCCCC(C)CCCC(C)CCCC(C)C (stereo not given) | -6.77% [at 42.5 µM] (inactive) |  |
| O=c1[nH]c(=O)n([C@H]2O[C@H](CO)[C@@H](O)[C@@H]2O)cc1/C=C\Br | -16.6% [at 42.5 µM] (inactive) |  |
| CCCCNc1ccccc1 | 14.5% (inactive) |  |
| O=c1[nH]c2ccccc2c(=O)n1CCCl | 1.55% [at 42.5 µM] (inactive) |  |
| Nc1nc2c(ncn2CCC(CO)CO)c(=O)[nH]1 | 26.3% [at 42.5 µM] (inactive) |  |
| O=Cc1ccccc1[N+](=O)[O-] | -3.95% (inactive) |  |
| O=C1OC(=O)c2cc([N+](=O)[O-])ccc21 | -3.28% (inactive) |  |
| NCCNC(=O)c1ccc(Cl)cn1 | 5.78% [at 42.5 µM] (inactive) |  |
| CCCCCOC(=O)Nc1nc(=O)n([C@@H]2O[C@H](C)[C@@H](O)[C@H]2O)cc1F | 21% [at 42.5 µM] (inactive) |  |
| CCCOc1ccccc1-c1nc2n[nH]nc2c(=O)[nH]1 | 17.3% [at 42.5 µM] (inactive) |  |
| CCC(=O)/C=C/c1ccc(OC)cc1 | 4.93% (inactive) |  |
| OC1OC[C@@H](O)[C@H](O)[C@H]1O (stereo not given in full) | 4.31% (inactive) |  |
| Cc1cc(C)cc(OCC2CNC(=O)O2)c1 (stereo not given) | 6.72% [at 42.5 µM] (inactive) |  |
| C=C(C)C(=O)OCCCCCCCCCCCCCCCCCC | 6.62% [at 19 µM] (inactive) |  |
| CCCc1ccccc1O | 9.59% (inactive) |  |
| NC(=O)CCCCC1CCSS1 (stereo not given) | -2.49% [at 42.5 µM] (inactive) |  |

| Structure (SMILES) | activity change, negative = inhibition | Potency |
| --- | --- | --- |
| C1C2OC2C2C1C1CC2C2OC12 (stereo not given) | 23.6% (inactive) |  |
| CCC(=O)Nc1cccc(N)c1 | 0.14% (inactive) |  |
| C=C(C)C(=O)NCCC[N+](C)(C)C | 20% (inactive) |  |
| CCN1CCN(c2cc3c(cc2F)c(=O)c(C(=O)O)cn3C2CC2)CC1 | 22.6% [at 42.5 µM] (inactive) |  |
| COC(=O)[C@H]1[C@H]2C[C@@H]3c4[nH]c5cc(OC)ccc5c4CCN3C[C@H]2C[C@@H](OC(=O)COc2ccc(OC)cc2)[C@@H]1OC | -14.1% [at 42.5 µM] (inactive) |  |
| c1cc(CN2CCCCC2)cc(OCCCNc2nc3ccccc3s2)c1 |  | 4.73 µM (active) |
| CCCCCC[C@@H](CCC)C(=O)O | -11.2% [at 42.5 µM] (inactive) |  |
| C1CCCCCCCCCCC1 | 13.4% [at 19 µM] (inactive) |  |
| CCCC(C)C(=O)O (stereo not given) | 26.6% (inactive) |  |
| Cc1c(F)cc2c(=O)c(C(=O)O)cn3c2c1CCC3C (stereo not given) | 0.901% [at 42.5 µM] (inactive) |  |
| CC(C)CCCC(C)NCCC(C)C (stereo not given) | 1.71% [at 42.5 µM] (inactive) |  |
| OCC(CO)(CO)COCC(CO)(CO)CO | 0.305% (inactive) |  |
| OCCN1C[C@H](O)[C@@H](O)[C@H](O)[C@H]1CO | -0.397% [at 42.5 µM] (inactive) |  |
| C=CC(=O)OCCCCCC | 0% (inactive) |  |
| OCCCCCCO | 0% (inactive) |  |
| CCCCCCCCCCCCCCC | -2.71% (inactive) |  |
| OCc1ccccn1 | 5.33% [at 42.5 µM] (inactive) |  |
| COc1ccc(N=[N+]([O-])c2ccc(OC)cc2)cc1 | 31% (inactive) |  |
| CC(C)(C)C(=O)/C=C/c1ccc(Cl)cc1 | -16.6% (inactive) |  |
| Nc1ccc2cc(S(=O)(=O)O)ccc2c1 | 0% (inactive) |  |
